# Data: PubChem BioAssay (NCATS)
# Inconclusive results are not listed. Unmarked numbers belong to inactive results. Active and inactive are the calls of the source. The call rests on the fitted dose curve; in most records, active means well fitted inhibition curve with a large enough effect; inconclusive means small, poorly fitted or top-dose-only effect; inactive means flat fitted curve, though single readings scatter.
# How the values were obtained:
# CRL-7250 = normal cell line; test: Cytotoxic Profiling of Annotated Libraries Using Quantitative High-Throughput Screening (AID 1296008); conditions: Five cell lines viability, CellTiter-Glo ATP luminescence, 48-72 h; max response: hits give low values; further: potency means the concentration at half of the fitted maximal effect; on max response: on the % scale 0 is the no-effect control and ±100 the full control effect
# How it was run: (§1)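 Cytotoxicity was measured as CellTiter-Glo ATP luminescence, read after 10 min at room temperature. Compound treatment of the cells lasted 48 or 72 hr at 37 degrees Celsius in a qHTS format.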
# HEK293 = test: as above; conditions: Five cell lines viability, CellTiter-Glo ATP luminescence, 48-72 h; max response: hits give low values
# How it was run: as §1
# HaCat [1] = test: as above; conditions: Five cell lines viability, CellTiter-Glo ATP luminescence, 48-72 h; max response: hits give low values
# How it was run: as §1
# KB-3-1 = test: as above; conditions: Five cell lines viability, CellTiter-Glo ATP luminescence, 48-72 h; max response: hits give low values
# How it was run: as §1
# NIH3T3 = test: as above; conditions: Five cell lines viability, CellTiter-Glo ATP luminescence, 48-72 h; max response: hits give low values
# How it was run: as §1
# HACAT [2] = test: qHTS assay to identify novel small-molecules to repurpose for Merkel cell carcinoma treatment (AID 1296009); conditions: MCC and control cell lines, CellTiter-Glo viability, 72 h; at 44.8 µM (top of the series) unless noted
# How it was run: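 Cell viability measured by CellTiter-Glo following 72 hr compound treatment at 37 degree celsius, with NPC and MIPE libraries tested in 8- and 11-point concentration series.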
# Further: nearly all actives have a fitted effect of over 60% in size.
Compound,max response (CRL-7250) [%],max response (HEK293) [%],outcome (HaCat [1]),max response (KB-3-1) [%],max response (NIH3T3) [%],outcome (HACAT [2]),outcome (CRL-7250),outcome (NIH3T3),outcome (KB-3-1),Potency (HEK293)
C=C1CC2C(C)(CCC(=O)O)C(C(C)(C)O)CCC2(C)C2(C(=O)OC)C(=O)C(C)(O)C(=O)C12C (configuration not stated),-12.5,-13.4,inactive,1.2,0.874,inactive [at 17.4 µM],–,–,–,–
C/C=C/C=C/C1=C2C(=O)C3(C)C4C(C(=O)CC(O)/C=C/C)=C(O1)C1(C)C2C2(C)OC1(O)C4(C)OC23O (configuration not stated),–,-2.55,inactive,3.96,–,inactive [at 17.4 µM],inactive,inactive,–,–
N#Cc1cc(-c2n[nH]c(-c3ccncc3)n2)ccn1,-0.428,-15.1,inactive,-1.34,0.552,inactive,–,–,–,–
CC1(C)CC=C(c2cnc3ccccc3c2)c2cc(C(=O)Nc3ccc(C(=O)O)cc3)ccc21,–,2.92,inactive,–,-2.18,inactive,inactive,–,inactive,–
Nc1ncnc2c1C(=O)N(c1ccc(C3CCC(CC(=O)O)CC3)cc1)CCO2 (configuration not stated),2.41,-15.1,inactive,–,–,inactive,–,inactive,inactive,–
COc1cc(CO)ccc1O[C@@H]1O[C@H](CO)[C@@H](O)[C@H](O)[C@H]1O,-0.424,-18.7,inactive,5.53,–,inactive,–,inactive,–,–
CC(=O)O[C@@H](C[C@@H]1C=C(C)C(=O)O1)[C@H](C)[C@H]1CCC2[C@@]3(C)CC[C@H](O[C@@H]4O[C@H](CO)[C@@H](O)[C@H](O)[C@H]4O[C@@H]4O[C@@H](C)[C@H](O)[C@@H](O)[C@H]4O)C(C)(C)C3CC[C@@]2(C)[C@@]12COC(=O)C2 (some centres not stated),–,-15.8,inactive,1.23,–,inactive [at 9.27 µM],inactive,inactive,–,–
COc1cc(CC2COC(c3ccc(OC4OC(CO)C(O)C(O)C4O)c(OC)c3)C2CO)ccc1O (configuration not stated),–,0.464,inactive,–,–,inactive [at 17.4 µM],inactive,inactive,inactive,–
C/C=C/C=C/C(O)=C1/C(=O)[C@]2(C)C(=O)[C@@](C)(O)[C@H]1[C@H]([C@@]1(C)OC(=O)C(C)=C1O)[C@H]2C(=O)CC/C=C/C,–,-3.93,inactive,–,–,inactive [at 17.4 µM],inactive,inactive,inactive,–
COC(=O)Cn1nc(-c2cccc(OC)c2)c2ccccc21,4.76,-5.92,inactive,1.13,2.46,inactive,–,–,–,–
C/C=C(\C)C(=O)OCC1OC(OC2OC(CO)C(O)C(O)C2O)C(O)C(O)C1O (configuration not stated),–,-3.96,inactive,–,-3.87,inactive [at 17.4 µM],inactive,–,inactive,–
CC(=O)OC12CC(C)C(OC(=O)c3ccccc3)C1/C=C(/C)C(OC(=O)c1ccccc1)CC(=O)C(C)(C)/C=C/C(C)C2=O (configuration not stated),-26.4,-14.7,inactive,–,1.94,inactive [at 17.4 µM],–,–,inactive,–
CCCC(C(=O)O)c1c(C)nc2ccc(Cl)cc2c1-c1ccccc1 (configuration not stated),3.26,-5.83,inactive,2.25,1.27,inactive,–,–,–,–
C[C@@H]1O[C@@H](OC2C(O[C@H]3[C@H](O[C@H]4CC[C@@]5(C)C(CC[C@]6(C)C5CC=C5C7CC(C)(C)CC(O)[C@]7(C)CC[C@]56C)C4(C)C)O[C@H](C(=O)O)[C@@H](O)[C@@H]3O)OC(CO)C(O)C2O)[C@H](O)[C@H](O)[C@H]1O (some centres not stated),4.13,-5.35,inactive,3.37,1.38,inactive [at 9.27 µM],–,–,–,–
CC(=C\C(C)O)/C=C(\C)C(=O)CC1CC(CC(N)=O)CC(=O)O1 (configuration not stated),–,1.11,inactive,–,–,inactive,inactive,inactive,inactive,–
COc1ccc(-n2[nH]c3c(cnc4ccccc43)c2=O)cc1,1.83,-1.19,inactive,–,3.94,inactive,–,–,inactive,–
CCc1nn(CCO)c(CC)c1Oc1cc(C#N)cc(C#N)c1,–,2.02,inactive,–,-3.44,inactive,inactive,–,inactive,–
CC1CC2OCC3(O)CCC(O)C(C14CC(c1ccoc1)OC4=O)C23CO (configuration not stated),–,-3.58,inactive,9.94,–,inactive,inactive,inactive,–,–
CC1OC(OC2CCC3(C)C(CCC4(C)C3C=CC35OCC6(CCC(C)(C)CC63)CCC45C)C2(C)CO)C(OC2OC(CO)C(O)C(O)C2O)C(O)C1OC1OC(CO)C(O)C(O)C1O (configuration not stated),-0.103,-1.62,inactive,–,–,inactive [at 9.27 µM],–,inactive,inactive,–

Compound,max response (CRL-7250) [%],max response (HEK293) [%],outcome (HaCat [1]),max response (KB-3-1) [%],max response (NIH3T3) [%],outcome (HACAT [2]),outcome (CRL-7250),outcome (NIH3T3),outcome (KB-3-1),Potency (HEK293)
Nc1c(-c2ccccc2)nc(Cl)c2c(O)n[nH]c(=O)c12,–,-7.38,inactive,9.61,–,inactive,inactive,inactive,–,–
COc1c2c(c(C)c3c1C(=O)OC3)OC1(C)CC(O)C34OC(OC)(CC(O)C3(C)C1C2)OC4(C)C (configuration not stated),0.784,-15.9,inactive,4.03,1.57,inactive [at 17.4 µM],–,–,–,–
CCC1=C(C)C(=O)C(C)CC12C(=O)CCC2C(=O)O (configuration not stated),-4.23,-5.13,inactive,0.468,–,inactive,–,inactive,–,–
CC(=O)OC1CC2C(C)(C)C(=O)C=CC2(C)C2CC(=O)C3=C(CCC3C3=CC(O)OC3=O)C12C (configuration not stated),3.26,2.36,inactive; activator,–,0.622,inactive; activator [at 17.4 µM],–,–,inactive,–
NC(=O)NCCCC(NC(=O)Cc1ccccc1)C(=O)O (configuration not stated),–,-0.44,inactive,3.03,3.99,inactive,inactive,–,–,–
Fc1ccc(-c2c3cccc(C(F)(F)F)c3nn2Cc2ccc(F)cc2Cl)cc1,-3.03,0.746,inactive,-3.04,–,inactive,–,inactive,–,–
CC[C@@H]1[C@H]2CCCCN3C(=O)C[C@H]([C@@H]4[C@H]1OC(=O)[C@H]4C)[C@@H]23,-4.41,-4.7,inactive,-6.87,–,inactive,–,inactive,–,–
CC(=O)NC1CC(=O)C23C(=O)NC(Cc4c[nH]c5ccccc45)C2C(C)=C(C)C(O)C3/C=C/CC(C)/C=C(/C)C(O)C1O (configuration not stated),-0.702,4.13,inactive,0.623,–,inactive [at 17.4 µM],–,inactive,–,–
CC1(C)CC[C@]2(C(=O)O[C@@H]3O[C@H](CO)[C@@H](O)[C@H](O)[C@H]3O)CC[C@]3(C)C(=CCC4[C@@]5(C)CC[C@H](O[C@@H]6O[C@H](C(=O)O)[C@@H](O[C@@H]7O[C@H](CO)[C@@H](O)[C@H](O)[C@H]7O)[C@H](O)[C@H]6O[C@@H]6O[C@H](CO)[C@@H](O)[C@H](O)[C@H]6O)C(C)(C)C5CC[C@]43C)C2C1 (some centres not stated),-7.32,-5.89,inactive,9.55,–,inactive [at 9.27 µM],–,inactive,–,–
CC1(C)CCC[C@]2(C)C1CC=C(CO)[C@H]2CC/C(=C/CO)CO (some centres not stated),-11.4,-9.82,inactive,-0.734,1.71,inactive,–,–,–,–
CC(C)(O)C1OC1C1=CC(=O)C2(C)OC2C1O (configuration not stated),–,-1.71,inactive,–,3.09,inactive,inactive,–,inactive,–
CS(=O)(=O)c1ccccc1N1CCN(c2nc3c(c(=O)[nH]2)CSCC3)CC1,0.787,1.58,inactive,-11.7,-5.12,inactive,–,–,–,–
Cc1ncc([N+](=O)[O-])n1C[C@H](O)CN1CCOCC1,–,2.87,inactive,–,-3.55,inactive,inactive,–,inactive,–
COC(=O)C1=CO[C@@H](O[C@@H]2O[C@H](CO)[C@@H](O)[C@H](O)[C@H]2O)[C@H]2[C@@H]1[C@H](O)C[C@]2(C)O,–,-1.47,inactive,–,-11.4,inactive [at 17.4 µM],inactive,–,inactive,–
C=C(C)[C@@H]1CC[C@]2(C(=O)O)CC[C@]3(C)[C@H](CCC4[C@@]5(C)CCC(=O)C(C)(C)C5C(O)C[C@]43C)C12 (some centres not stated),-6.3,–,inactive,-20.6,-1.28,inactive [at 17.4 µM],–,–,–,4.47 µM (active)
Cc1c(Cc2ccc3ccccc3n2)c2cc(F)ccc2n1CC(=O)O,-9.45,0.378,inactive,7.66,–,inactive,–,inactive,–,–
COC(=O)/C=C/c1ccc(O[C@@H]2O[C@H](CO)[C@@H](O)[C@H](O)[C@H]2O)cc1,-1.55,-5.47,inactive,2.42,–,inactive,–,inactive,–,–
C/C=C1/[C@H](O[C@@H]2O[C@H](CO)[C@@H](O)[C@H](O)[C@H]2O)OC=C2C(=O)O[C@@H]3C[C@@H](C(C)CO)[C@H](COC(=O)C[C@H]21)[C@H]3C (some centres not stated),3.26,-21.8,inactive,–,1.25,inactive [at 17.4 µM],–,–,inactive,–
